Source: PubChem BioAssay (Tox21)
Results filed as inconclusive are left out. Active and inactive are the calls of the source. Unless noted, calls come from the whole dose curve.

How the values were obtained:
[1] = Nuclear factor erythroid 2-related factor 2/antioxidant responsive element (Nrf2/ARE) small molecule agonists: qHTS cell viability counter screen in human keratinocytes (AID 1919968; active = well fitted curve in the direction sought with a large enough effect in the repeat runs; an effect the other way counts as inactive or inconclusive; note: nearly all actives have a fitted effect of over 55% in size)
In short: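 Stably transfected HaCaT (KeratinoSens), 1,500/well. Test agents in DMSO were applied for 23 h, 37 C/5% CO2. CellTiter-Fluor was incubated 1 h before the fluorescence read.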

[2] = Nuclear factor erythroid 2-related factor 2/antioxidant responsive element (Nrf2/ARE) small molecule agonists: luciferase reporter gene qHTS assay in human keratinocytes (AID 1919969); note: nearly all actives have a fitted effect of over 35% in size
[3] = molecular target: Gonadotropin-releasing hormone receptor (Homo sapiens) (UniProt P30968); test: Human gonadotropin-releasing hormone receptor (GnRHR) small molecule agonists, calcium flux assay in GnRHR-HEK293 cells (AID 1920063); note: nearly all actives have a fitted effect of over 35% in size; note: potency is the fitted concentration of half-maximal effect
In short: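 Stable human GnRHR HEK293 line. 18 h plating, then calcium dye for 1 h at 37 C. Agonist-mode compound addition from DMSO stocks; fluorescence monitored 3 min.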

[4] = molecular target: KiSS-1 receptor (Homo sapiens) (UniProt Q969F8); test: Human kisspeptin (KISS1R) small molecule agonists, calcium flux assay in KISS1R-HEK293 cells (AID 1920064; active = well fitted curve in the direction sought with a large enough effect in the repeat runs; an effect the other way counts as inactive or inconclusive)
In short: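 After overnight (18 h) culture at 37 C/5% CO2, human KISS1R-HEK293 cells received calcium dye for 1 h, then test compound; emission at 540 nm (excitation 480 nm) was tracked for 3 min.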

[5] = G protein-coupled receptor (GPCR) small molecule agonists, calcium flux assay: HEK293 wild type cell line counter screen (AID 1920065)
In short: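 Following 18 h incubation at 37 C/5% CO2, plates got calcium dye for 1 h; compounds, ATP or DMSO were then pinned in and fluorescence followed kinetically (480/540 nm).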

[6] = p53 small molecule agonists, cell-based qHTS assay with human liver microsomes: qHTS cell viability counter screen (AID 1963579); note: nearly all actives have a fitted effect of over 45% in size
In short: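 Metabolically activated exposure: compounds, human liver microsomes and NADPH (0.5 mg/mL final apiece) were added to p53RE-bla cells seeded 5 h earlier, left 16 h at 37 C, and then assessed for viability by CellTiter-Glo luminescence.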

[7] = p53 small molecule agonists, cell-based qHTS assay with rat liver microsomes: qHTS cell viability counter screen (AID 1963580); note: nearly all actives have a fitted effect of over 45% in size
In short: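 Cytotoxicity counter screen: intracellular ATP measured by CellTiter-Glo luminescence in the same wells as the beta-lactamase reporter read, on HCT-116 p53RE-bla cells exposed 16 h at 37 C to compounds with rat liver microsomes and NADPH, each 0.5 mg/mL final.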

[8] = p53 small molecule agonists, cell-based qHTS assay: qHTS cell viability counter screen (AID 1963581); note: nearly all actives have a fitted effect of over 45% in size
In short: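 qHTS counter screen: 16 h compound exposure at 37 C of p53RE-bla HCT-116 cells (4,000 per well, seeded 5 h prior), cell viability by ATP luminescence.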

[9] = molecular target: 5-hydroxytryptamine receptor 2A (Homo sapiens) (UniProt P28223); test: 5-hydroxytryptamine receptor 2A (HTR2A) small molecule agonists, cell-based qHTS assay (AID 1963587); note: nearly all actives have a fitted effect of over 30% in size
In short: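 CHO cells stably expressing human HTR2A, plated 18 h, loaded with calcium dye 1 h at 37 C. Agonist mode: compounds added and intracellular calcium fluorescence recorded kinetically for 2 min at 1 sec intervals.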

[10] = molecular target: Muscarinic acetylcholine receptor M1 (Homo sapiens) (UniProt P11229); test: Cholinergic receptor muscarinic 1 (CHRM1) small molecule antagonists, cell-based qHTS assay (AID 1963588); note: nearly all actives have a fitted effect of over 40% in size
In short: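 Compounds were tested at 15 concentrations in three independent runs. Dye-loaded CHRM1-CHO cells were exposed 5 min at room temperature before stimulation by acetylcholine added at 50nM. Intracellular calcium was read kinetically on FDSS for 3 min.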

[11] = molecular target: Muscarinic acetylcholine receptor M1 (Homo sapiens) (UniProt P11229); test: Cholinergic receptor muscarinic 1 (CHRM1) small molecule agonists, cell-based qHTS assay (AID 1963589); note: nearly all actives have a fitted effect of over 35% in size
In short: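 Kinetic fluorescence (1 s intervals) of calcium-sensitive dye in human M1 CHO cells after compound addition; cells pre-incubated 18 h at 37 C/5% CO2 and dye-loaded 1 h.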

[12] = cAMP Responsive Elements (CRE) small molecule agonists, cell-based qHTS assay (AID 1963590)
In short: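 Test agents in DMSO were incubated 3 h at 37 C/5% CO2 with CRE-bla HEK 293T cells seeded 18 h earlier; LiveBLAzer B/G FRET substrate was added and read after 2 h at room temperature.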

[13] = cAMP Responsive Elements (CRE) small molecule antagonists, cell-based qHTS assay (AID 1963591; active = well fitted inhibition curve with a large enough effect in the signal ratio in the repeat runs, not every such curve was filed as active; the % refers to the signal ratio)
In short: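 Reporter line CRE-bla HEK 293T in dialyzed-FBS DMEM; cells preincubated 18 h, treated 3 h with compound plus NKH477 (0.25 uM final); LiveBLAzer FRET, 2 h RT.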

[14] = molecular target: Beta-2 adrenergic receptor (Homo sapiens) (UniProt P07550); test: Adrenergic beta2 receptor (ADRB2) small molecule antagonists, cell-based qHTS assay (AID 1963592); note: series mostly up to about 92 µM; nearly all actives have a fitted effect of over 50% in size
In short: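 Assay format: CHO-ADRB2 cells, 18-20hr seeding at 37C/5% CO2, then compound plus 1nM isoproterenol agonist mix for 0.5hr RT. Homogeneous time-resolved fluorescence cAMP detection after 1hr, expressed as 665/615 nm ratio.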

[15] = molecular target: Beta-2 adrenergic receptor (Homo sapiens) (UniProt P07550); test: Adrenergic beta2 receptor (ADRB2) small molecule agonists, cell-based qHTS assay (AID 1963593);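 note: CHO cells stably overexpressing human ADRB2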
In short: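 CHO cells stably over-expressing ADRB2 were plated overnight at 37C, then dosed with compounds plus a stimulation mix containing 100uM IBMX and 25uM Ro-20-1724 for 0.5hr at room temperature. cAMP was measured by HTRF competition, 1hr.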

[16] = molecular target: D(2) dopamine receptor (Homo sapiens) (UniProt P14416); test: Dopamine D2 receptor (DRD2) small molecule agonists, cell-based qHTS assay (AID 1963594); note: nearly all actives have a fitted effect of over 35% in size
In short: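 HEK293 cells stably expressing human DRD2, pre-treated with PDE inhibitor Ro20-1724 (0.1 mM final) and compound 10 min at room temperature, then stimulated with NKH477 (200nM […]) for 30 min. cAMP read by HTRF (665/620 nm).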

[17] = molecular target: D(2) dopamine receptor (Homo sapiens) (UniProt P14416); test: Dopamine D2 receptor (DRD2) small molecule antagonists, cell-based qHTS assay (AID 1963595; active = well fitted inhibition curve with a large enough effect in the signal ratio in the repeat runs, with a control signal flat; the % refers to the signal ratio)
In short: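 Antagonist mode in DRD2-HEK293 cells: after compound addition with 0.1 mM Ro20-1724, cells received quinpirole (12 nM) and NKH477 (200 nM) for 30 min at room temperature; HTRF cAMP read after 1 h detection.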

[18] = molecular target: 5-hydroxytryptamine receptor 2A (Homo sapiens) (UniProt P28223); test: 5-hydroxytryptamine receptor 2A (HTR2A) small molecule antagonists, cell-based qHTS assay (AID 1963586); note: nearly all actives have a fitted effect of over 45% in size
In short: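 CHO cells stably expressing human HTR2A were plated for 18 h at 37 C, then loaded with calcium dye for 1 h. Compounds were preincubated 5 min at room temperature before DOI (4 nM solution) was added. Kinetic fluorescence was read for 3 min.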

Measured: Potency

Muscarinic acetylcholine receptor M1 (Homo sapiens), sequence (P11229 whole entry, looked up): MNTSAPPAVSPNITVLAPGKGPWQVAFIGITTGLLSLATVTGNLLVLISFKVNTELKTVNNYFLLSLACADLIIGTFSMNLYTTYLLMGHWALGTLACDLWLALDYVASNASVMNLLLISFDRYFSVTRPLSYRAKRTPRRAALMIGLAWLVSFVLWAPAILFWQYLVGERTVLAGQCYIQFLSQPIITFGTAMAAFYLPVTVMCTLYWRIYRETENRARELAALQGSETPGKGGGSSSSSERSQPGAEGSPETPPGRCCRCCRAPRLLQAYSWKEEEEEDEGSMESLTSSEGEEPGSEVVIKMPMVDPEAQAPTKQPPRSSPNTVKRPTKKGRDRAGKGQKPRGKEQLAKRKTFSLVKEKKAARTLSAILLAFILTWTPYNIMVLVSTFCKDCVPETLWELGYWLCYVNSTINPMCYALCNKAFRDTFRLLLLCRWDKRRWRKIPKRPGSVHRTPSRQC
Beta-2 adrenergic receptor (Homo sapiens), sequence (P07550 whole entry, looked up): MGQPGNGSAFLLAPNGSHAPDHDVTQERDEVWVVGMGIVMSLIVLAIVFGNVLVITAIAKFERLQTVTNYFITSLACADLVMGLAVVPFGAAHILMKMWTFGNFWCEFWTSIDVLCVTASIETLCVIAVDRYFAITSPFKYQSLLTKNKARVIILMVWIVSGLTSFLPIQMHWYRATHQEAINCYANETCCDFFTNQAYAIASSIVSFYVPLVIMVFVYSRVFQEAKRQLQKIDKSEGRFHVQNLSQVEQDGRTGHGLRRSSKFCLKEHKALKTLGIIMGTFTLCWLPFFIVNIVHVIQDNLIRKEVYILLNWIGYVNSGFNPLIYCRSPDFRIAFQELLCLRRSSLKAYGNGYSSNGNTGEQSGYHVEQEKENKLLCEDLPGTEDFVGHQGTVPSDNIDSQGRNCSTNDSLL
KiSS-1 receptor (Homo sapiens), sequence (Q969F8 whole entry, looked up): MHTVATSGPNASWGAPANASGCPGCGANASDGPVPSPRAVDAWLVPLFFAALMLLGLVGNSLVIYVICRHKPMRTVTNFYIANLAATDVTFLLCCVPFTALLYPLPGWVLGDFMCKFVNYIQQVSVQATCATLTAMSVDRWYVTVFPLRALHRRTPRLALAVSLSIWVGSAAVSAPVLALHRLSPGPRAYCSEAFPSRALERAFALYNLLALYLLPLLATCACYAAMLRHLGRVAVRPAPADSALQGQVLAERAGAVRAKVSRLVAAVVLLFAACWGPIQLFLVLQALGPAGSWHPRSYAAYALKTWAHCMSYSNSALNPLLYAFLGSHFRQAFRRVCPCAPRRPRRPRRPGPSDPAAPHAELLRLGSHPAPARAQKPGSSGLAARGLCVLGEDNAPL
Gonadotropin-releasing hormone receptor (Homo sapiens), sequence (P30968 whole entry, looked up): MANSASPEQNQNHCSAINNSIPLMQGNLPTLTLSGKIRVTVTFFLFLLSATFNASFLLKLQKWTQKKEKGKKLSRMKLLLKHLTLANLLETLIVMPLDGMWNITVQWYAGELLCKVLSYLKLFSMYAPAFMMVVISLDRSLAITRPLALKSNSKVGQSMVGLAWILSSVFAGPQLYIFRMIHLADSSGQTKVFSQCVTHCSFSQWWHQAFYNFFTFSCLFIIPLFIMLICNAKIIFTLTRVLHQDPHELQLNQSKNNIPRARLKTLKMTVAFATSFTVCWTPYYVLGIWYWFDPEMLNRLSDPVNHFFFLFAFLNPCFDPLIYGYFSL
5-hydroxytryptamine receptor 2A (Homo sapiens), sequence (P28223 whole entry, looked up): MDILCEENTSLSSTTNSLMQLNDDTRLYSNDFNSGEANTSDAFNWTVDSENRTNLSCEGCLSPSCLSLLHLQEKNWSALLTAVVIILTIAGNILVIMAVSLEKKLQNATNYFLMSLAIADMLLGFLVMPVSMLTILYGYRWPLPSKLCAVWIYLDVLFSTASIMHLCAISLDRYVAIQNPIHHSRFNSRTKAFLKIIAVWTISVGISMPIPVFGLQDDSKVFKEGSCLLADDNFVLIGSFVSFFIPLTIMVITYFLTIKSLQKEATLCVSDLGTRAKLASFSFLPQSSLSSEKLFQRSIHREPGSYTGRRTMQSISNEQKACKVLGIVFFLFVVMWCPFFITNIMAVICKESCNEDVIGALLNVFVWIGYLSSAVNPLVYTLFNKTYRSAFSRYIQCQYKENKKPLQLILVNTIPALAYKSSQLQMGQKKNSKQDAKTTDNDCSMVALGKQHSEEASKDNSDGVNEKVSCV
D(2) dopamine receptor (Homo sapiens), sequence (P14416 whole entry, looked up): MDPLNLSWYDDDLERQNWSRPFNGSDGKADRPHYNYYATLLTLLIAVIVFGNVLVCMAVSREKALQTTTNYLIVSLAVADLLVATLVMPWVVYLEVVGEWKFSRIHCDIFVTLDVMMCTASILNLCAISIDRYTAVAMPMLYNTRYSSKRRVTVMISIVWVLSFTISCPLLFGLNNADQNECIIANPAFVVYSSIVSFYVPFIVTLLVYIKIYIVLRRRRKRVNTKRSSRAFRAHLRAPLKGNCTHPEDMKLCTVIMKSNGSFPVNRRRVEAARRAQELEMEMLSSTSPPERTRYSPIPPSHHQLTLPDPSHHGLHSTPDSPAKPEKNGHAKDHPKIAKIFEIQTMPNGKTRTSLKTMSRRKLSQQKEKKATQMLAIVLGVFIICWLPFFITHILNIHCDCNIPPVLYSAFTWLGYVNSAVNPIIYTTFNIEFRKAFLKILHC

CCOP(=O)(N=C1SCCS1)OCC
not listed: [18]
inactive: all other assays above

CN(N=O)c1ccc([N+](=O)[O-])cc1
not listed: [12] | [15] | [16]
inactive: all other assays above

COC(=O)C1=CCCN(C)C1
active: [3] 1070 nM
not listed: [9] | [10] | [11]
inactive: all other assays above

C#CC(C)(C)O
not listed: [11] | [17] | [18]
inactive: all other assays above
